# Data from the supplement of paper PMC7156485.
# Unmarked numbers belong to inactive results.
# Tested on: HCC1569
# Assay: H1.0 immunofluorescence intensity relative to DMSO (% of DMSO); higher = stronger H1.0 induction, active = 140 or more
# Settings: concentration: 10 µM; 24 h
# Outline: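 Using 384-well plates with 800 cells per well in RPMI plus 10% FBS, HCC1569 and TDF cells were exposed to compounds at 10 µM, in triplicate, for 24 h at 37 °C. Imaging of six fields per well at ×10 followed H1.0 and DAPI staining. The reported quantity, H1.0 nuclear intensity or cell number, is a median of replicates given as percent of the plate control, and HCC1569 values were smoothed for positional effects.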
# 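Note: TDF is a line of transformed human dermal fibroblasts of mesenchymal origin.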
row,SMILES,H1.0 immunofluorescence intensity
1,COC1C(OC(=O)c2ccc(C)[nH]2)C(O)C(Oc2ccc3c(O)c(NC(=O)c4c[nH]c(C(=O)Nc5c(O)c6ccc(OC7OC(C)(C)C(OC)C(OC(=O)c8ccc(C)[nH]8)C7O)c(C)c6oc5=O)c4C)c(=O)oc3c2C)OC1(C)C (stereo not drawn) [Coumermycin A1],101
2,CC(C)c1ccc2oc3nc(N)c(C(=O)O)cc3c(=O)c2c1,92.5
3,CC1CCC2(C(=O)O)CCC3(C)C(=CCC4C5(C)CC(O)C(O)C(C)(CO)C5C(O)CC43C)C2C1C (stereo not drawn) [Madecassic acid],91.7
4,Br.C=CCN1CCc2c(cc(O)c(O)c2Br)C(c2ccccc2)C1 (stereo not drawn) [R(+)-6-Bromo-APB hydrobromide],99.2
5,Cc1onc(-c2ccccc2)c1C(=O)NC1C(=O)N2C1SC(C)(C)C2C(=O)[O-] (stereo not drawn) [Oxacillin],111
6,CCCCCC=CCC=CCC=CCC=CCCCC(=O)O [Arachidonic acid],105
7,C=CC1CN2CCC1CC2C(O)c1ccnc2ccc(OC)cc12.Cl.O (stereo not drawn),95
8,CC(=O)OCC1=C(C(=O)[O-])N2C(=O)C(NC(=O)CSc3ccncc3)C2SC1.[Na+] (stereo not drawn) [Cephapirin sodium],84.4
9,CC(=O)OC1C(=O)C2(C)C(O)CC3OCC3(OC(C)=O)C2C(OC(=O)c2ccccc2)C2(O)CC(OC(=O)C(O)C(NC(=O)c3ccccc3)c3ccccc3)C(C)=C1C2(C)C (stereo not drawn) [Taxol],132
10,CCC(=O)c1ccc2c(c1)N(CCCN(C)C)c1ccccc1S2.Cl [Propionylpromazine hydrochloride],117
11,O=C(Nc1ncc(-c2cc(C(F)F)nn2-c2c(Cl)cccc2Cl)s1)C1CC1,149 (active)
12,CC(C)(C)c1onc(OCP(=O)(O)O)c1CC(N)C(=O)O (stereo not drawn),95.1
13,C#CC1(O)CCC2C3CCC4=Cc5oncc5CC4(C)C3CCC21C (stereo not drawn) [Danazol],100
14,Oc1cccc(-c2nc(N3CCOCC3)c3oc4ncccc4c3n2)c1,205 (active)
15,CC(=O)O.NC(N)=NN=Cc1c(Cl)cccc1Cl [Guanabenz acetate],97.8
16,"CC(C)NCC(O)c1ccc(O)c(O)c1.Cl (single isomer, unassigned; (-)) [(-)-Isoproterenol hydrochloride]",93.8
17,CC1(C)CCC2(C(=O)O)CCC3(C)C(=CCC4C5(C)CCC(O)C(C)(C)C5CCC43C)C2C1 (stereo not drawn) [Oleanolic acid],89.8
18,CC1(C)C2CCC1(C(=O)O)C(=O)C2 (stereo not drawn) [Ketopinic acid],88.3
19,COc1ccc(-c2cc(=O)c3ccc(O)cc3o2)cc1 [Pratol],105
20,CC1CCC2(C(=O)O)CCC3(C)C(=CCC4C5(C)CC(O)C(O)C(C)(CO)C5CCC43C)C2C1C (stereo not drawn) [Asiatic acid],94.7
21,CC(C)C[C@H](NC(=O)C(O)[C@H](N)Cc1ccc([N+](=O)[O-])cc1)C(=O)O.Cl (stereo partly drawn),93.9
22,CC(=O)NNC(=O)N1Cc2ccccc2Oc2ccc(Cl)cc21,103
23,Cc1ncc(Cl)cc1NCc1ccc(C(=O)N[C@@H](CC2CCCC2)C(=O)NC2CC2)s1,101
24,CC(C)n1cnc2c(NCc3ccccc3)nc(NCCCO)nc21 [Bohemine],106
25,"CCCCCCCCCCCCCCCCn1cc[n+](Cc2ccccc2)c1C.[I-] [eEF-2 Kinase Inhibitor, NH125]",101
26,O=C(OC1Cc2c(O)cc(O)cc2OC1c1cc(O)c(O)c(O)c1)c1cc(O)c(O)c(O)c1 (stereo not drawn) [Epigallocatechin gallate],100
27,CCN(CC)Cc1ccc(C(=O)N(CCc2ccccc2OC)[C@@H]2CCNC2)cc1.Cl.Cl,115
28,Cl.O=C1CC2(CCCC2)CC(=O)N1CCCCN1CCN(c2ncccn2)CC1 [Buspirone hydrochloride],97
